From PubChem BioAssay
“And” between values parts separate entries of the source, which are not always exact repeats. Identical values can stand only once. The source made the active and inactive calls.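 The calls were made as follows, unless noted: active = luciferase signal above three times the same-plate solvent-only control wells; inactive = the rest.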

System: not listed separately
Assay: MELAS cybrid and Rieske KO viability enhancers – cell-based, MELAS cybrids, Rieske KO mouse fibroblasts, CellTiter-Glo, primary screen (AID 1508586);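 also: z relative to plate mean and SD of compound and empty wells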
Details: Rieske KO mouse fibroblast survival, low glucose, CellTiter-Glo 72 h

SMILES | z-score
COC(=O)[C@H](c1ccccc1Cl)N1CCc2sccc2C1 | -0.332 and -1.48
COc1ccc(C[C@H](N)C(=O)N[C@H]2[C@@H](O)[C@H](n3cnc4c(N(C)C)ncnc43)O[C@@H]2CO)cc1 | -0.707
COc1ccc(/C=C/C(=O)Nc2ccccc2C(=O)O)cc1OC | -0.0722 and 0.758
CC1=C(/C=C/C(C)=C/C=C/C(C)=C\C(=O)O)C(C)(C)CCC1 | -0.281
Cc1cccc(C)c1NC(=O)C1CCCCN1C (configuration not stated) | -0.166 and -1.35
O=c1ccc2ccc(O)c(O)c2o1 | 0.783
CN(C)c1nc(N(C)C)nc(N(C)C)n1 | 0.906 and 0.36 and 0.155
CC[C@H]1OC(=O)[C@H](C)[C@@H](O[C@H]2C[C@@](C)(OC)[C@@H](O)[C@H](C)O2)[C@H](C)[C@@H](O[C@@H]2O[C@H](C)C[C@H](N(C)C)[C@H]2O)[C@](C)(OC)C[C@@H](C)C(=O)[C@H](C)[C@@H](O)[C@]1(C)O | -0.647 and -0.657
CNCCC(Oc1ccc(C(F)(F)F)cc1)c1ccccc1 (configuration not stated) | -2.64 and 0.201 and 0.197
CS(=O)(=O)c1ccc(C2=C(c3ccccc3)C(=O)OC2)cc1 | -0.00526 and -0.204 and -0.438
Nc1ncnc2c1ncn2[C@@H]1O[C@H](CO)[C@@H](O)[C@@H]1O | 0.559 and 1.92
CC(C)NCC(O)COc1ccc(CC(N)=O)cc1 (configuration not stated) | -0.19
C[N+]1(C)CCCC(OC(=O)C(O)(c2ccccc2)c2ccccc2)C1 (configuration not stated) | 0.26
CCCCC(=O)N(Cc1ccc(-c2ccccc2-c2nn[nH]n2)cc1)[C@H](C(=O)O)C(C)C | 0.0466 and -1.21
C[C@H]1COc2c(N3CCN(C)CC3)c(F)cc3c(=O)c(C(=O)O)cn1c23 | -0.528
COc1ccc(-c2cc(=O)c3c(OC)c(OC)c(OC)c(OC)c3o2)cc1OC | 2.19
CC(C(=O)O)c1ccc(-c2ccccc2)c(F)c1 (configuration not stated) | 1.18 and -0.0179 and 1.37

Target: NAD(+) hydrolase SARM1 (Homo sapiens) (UniProt Q6SZW1)
Sequence (Q6SZW1 whole entry, looked up): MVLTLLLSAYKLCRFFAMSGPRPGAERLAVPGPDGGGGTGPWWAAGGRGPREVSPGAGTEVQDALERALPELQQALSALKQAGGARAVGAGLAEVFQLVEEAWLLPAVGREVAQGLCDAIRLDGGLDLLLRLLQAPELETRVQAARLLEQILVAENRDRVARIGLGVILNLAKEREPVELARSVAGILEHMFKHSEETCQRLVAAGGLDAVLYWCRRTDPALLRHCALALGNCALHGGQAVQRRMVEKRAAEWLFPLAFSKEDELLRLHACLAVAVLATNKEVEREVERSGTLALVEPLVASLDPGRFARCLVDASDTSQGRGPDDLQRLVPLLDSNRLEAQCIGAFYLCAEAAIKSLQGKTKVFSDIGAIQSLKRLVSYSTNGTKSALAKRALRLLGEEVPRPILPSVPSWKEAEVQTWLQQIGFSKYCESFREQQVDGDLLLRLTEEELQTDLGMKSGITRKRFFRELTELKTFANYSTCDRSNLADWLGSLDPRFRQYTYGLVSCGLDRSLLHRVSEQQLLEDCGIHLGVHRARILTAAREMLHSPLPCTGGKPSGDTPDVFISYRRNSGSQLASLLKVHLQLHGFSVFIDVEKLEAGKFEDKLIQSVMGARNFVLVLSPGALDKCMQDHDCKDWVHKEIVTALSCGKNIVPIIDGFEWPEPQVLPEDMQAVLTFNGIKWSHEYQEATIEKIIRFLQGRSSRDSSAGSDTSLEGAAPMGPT
Assay: blocking NAD cleavage by SARM1 SAM-TIR – cell lysate, NAD-Glo luminescence (AID 1508614;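 active = compound whose remaining NAD level is above about 45 nM, limit read from the data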;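 also: higher remaining NAD means stronger inhibition of SARM1 NADase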)
Details: SAM-TIR HEK293T lysate NADase, at 1 µM, stronger effect = higher value

SMILES | remaining NAD
COC(=O)[C@H](c1ccccc1Cl)N1CCc2sccc2C1 | 10 nM (inactive)
COc1ccc(C[C@H](N)C(=O)N[C@H]2[C@@H](O)[C@H](n3cnc4c(N(C)C)ncnc43)O[C@@H]2CO)cc1 | 10 nM (inactive)
COc1ccc(/C=C/C(=O)Nc2ccccc2C(=O)O)cc1OC | 10 nM (inactive)
CC1=C(/C=C/C(C)=C/C=C/C(C)=C\C(=O)O)C(C)(C)CCC1 | 10 nM (inactive)
Cc1cccc(C)c1NC(=O)C1CCCCN1C (configuration not stated) | 10 nM (inactive)
CN(C)c1nc(N(C)C)nc(N(C)C)n1 | 10 nM (inactive)
CC[C@H]1OC(=O)[C@H](C)[C@@H](O[C@H]2C[C@@](C)(OC)[C@@H](O)[C@H](C)O2)[C@H](C)[C@@H](O[C@@H]2O[C@H](C)C[C@H](N(C)C)[C@H]2O)[C@](C)(OC)C[C@@H](C)C(=O)[C@H](C)[C@@H](O)[C@]1(C)O | 10 nM (inactive)
CNCCC(Oc1ccc(C(F)(F)F)cc1)c1ccccc1 (configuration not stated) | 10 nM (inactive)
CS(=O)(=O)c1ccc(C2=C(c3ccccc3)C(=O)OC2)cc1 | 10 nM (inactive)
Nc1ncnc2c1ncn2[C@@H]1O[C@H](CO)[C@@H](O)[C@@H]1O | 10 nM (inactive)
CC(C)NCC(O)COc1ccc(CC(N)=O)cc1 (configuration not stated) | 10 nM (inactive)
C[N+]1(C)CCCC(OC(=O)C(O)(c2ccccc2)c2ccccc2)C1 (configuration not stated) | 10 nM (inactive)
CC(C)NCC(O)COc1cccc2ccccc12 (configuration not stated) | 10 nM (inactive)
CCc1ccc(CCOc2ccc(CC3SC(=O)NC3=O)cc2)nc1 (configuration not stated) | 10 nM (inactive)
CCCCC(=O)N(Cc1ccc(-c2ccccc2-c2nn[nH]n2)cc1)[C@H](C(=O)O)C(C)C | 10 nM (inactive)
C[C@H]1COc2c(N3CCN(C)CC3)c(F)cc3c(=O)c(C(=O)O)cn1c23 | 10 nM (inactive)
CC(C(=O)O)c1ccc(-c2ccccc2)c(F)c1 (configuration not stated) | 10 nM (inactive)

Target: Mitogen-activated protein kinase 7 (Homo sapiens) (UniProt Q13164)
Sequence (Q13164 whole entry, looked up, the tested form may be a part): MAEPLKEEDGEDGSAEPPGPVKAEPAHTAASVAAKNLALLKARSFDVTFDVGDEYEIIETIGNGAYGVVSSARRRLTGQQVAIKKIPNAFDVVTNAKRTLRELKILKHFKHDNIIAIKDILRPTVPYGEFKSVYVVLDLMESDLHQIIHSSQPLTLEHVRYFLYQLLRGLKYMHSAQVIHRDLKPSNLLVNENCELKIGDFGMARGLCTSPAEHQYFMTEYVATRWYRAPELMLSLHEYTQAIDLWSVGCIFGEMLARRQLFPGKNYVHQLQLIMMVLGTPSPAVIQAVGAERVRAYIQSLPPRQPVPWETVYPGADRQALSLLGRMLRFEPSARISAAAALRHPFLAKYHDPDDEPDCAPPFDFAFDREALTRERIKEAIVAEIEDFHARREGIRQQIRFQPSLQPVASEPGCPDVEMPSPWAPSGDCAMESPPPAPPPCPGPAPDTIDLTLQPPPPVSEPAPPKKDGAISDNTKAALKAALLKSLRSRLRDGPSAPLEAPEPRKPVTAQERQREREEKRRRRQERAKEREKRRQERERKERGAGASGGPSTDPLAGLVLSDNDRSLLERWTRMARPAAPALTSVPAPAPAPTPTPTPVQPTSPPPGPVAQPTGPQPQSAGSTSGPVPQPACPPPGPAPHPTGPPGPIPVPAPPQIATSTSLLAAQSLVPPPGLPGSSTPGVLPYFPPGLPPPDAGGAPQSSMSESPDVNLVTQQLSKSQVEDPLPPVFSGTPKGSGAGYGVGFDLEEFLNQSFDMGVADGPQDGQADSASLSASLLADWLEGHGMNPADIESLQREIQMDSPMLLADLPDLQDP
Assay: Gal4-ERK5 driven luciferase induction – cell-based, HTS, primary screen (AID 1508626);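 also: luciferase driven by Gal4-ERK5 fusion binding five Gal4 sites before minimal TATA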
Details: HeLa Gal4-ERK5 transactivation, 18 h, at 5 µM, stronger effect = higher value

SMILES | luciferase signal
COC(=O)[C@H](c1ccccc1Cl)N1CCc2sccc2C1 | 20 AU (inactive)
COc1ccc(C[C@H](N)C(=O)N[C@H]2[C@@H](O)[C@H](n3cnc4c(N(C)C)ncnc43)O[C@@H]2CO)cc1 | 244 AU (inactive)
CC1=C(/C=C/C(C)=C/C=C/C(C)=C\C(=O)O)C(C)(C)CCC1 | 48 AU (inactive)
Cc1cccc(C)c1NC(=O)C1CCCCN1C (configuration not stated) | 68 AU (inactive)
O=c1ccc2ccc(O)c(O)c2o1 | 64 AU (inactive)
CN(C)c1nc(N(C)C)nc(N(C)C)n1 | 40 AU (inactive)
CC[C@H]1OC(=O)[C@H](C)[C@@H](O[C@H]2C[C@@](C)(OC)[C@@H](O)[C@H](C)O2)[C@H](C)[C@@H](O[C@@H]2O[C@H](C)C[C@H](N(C)C)[C@H]2O)[C@](C)(OC)C[C@@H](C)C(=O)[C@H](C)[C@@H](O)[C@]1(C)O | 44 AU (inactive)
CS(=O)(=O)c1ccc(C2=C(c3ccccc3)C(=O)OC2)cc1 | 192 AU (inactive)
Cc1occc(=O)c1O | 52 AU (inactive)
Nc1ncnc2c1ncn2[C@@H]1O[C@H](CO)[C@@H](O)[C@@H]1O | 160 AU (inactive)
CC(C)NCC(O)COc1ccc(CC(N)=O)cc1 (configuration not stated) | 52 AU (inactive)
C[N+]1(C)CCCC(OC(=O)C(O)(c2ccccc2)c2ccccc2)C1 (configuration not stated) | 36 AU (inactive)
CC(C)NCC(O)COc1cccc2ccccc12 (configuration not stated) | 48 AU (inactive)
CCc1ccc(CCOc2ccc(CC3SC(=O)NC3=O)cc2)nc1 (configuration not stated) | 48 AU (inactive)
CCCCC(=O)N(Cc1ccc(-c2ccccc2-c2nn[nH]n2)cc1)[C@H](C(=O)O)C(C)C | 56 AU (inactive)
C[C@H]1COc2c(N3CCN(C)CC3)c(F)cc3c(=O)c(C(=O)O)cn1c23 | 296 AU (inactive)
COc1ccc(-c2cc(=O)c3c(OC)c(OC)c(OC)c(OC)c3o2)cc1OC | 48 AU (inactive)
CC(C(=O)O)c1ccc(-c2ccccc2)c(F)c1 (configuration not stated) | 40 AU (inactive)
